Only some compounds are listed: those with a hit (about 2.2% of all), similar ones and a draw of the others.
ADAM17 inh: inhibits human ADAM17 | P78536 | recombinant ADAM17, EDANS/DABCYL FRET peptide cleavage | inhibition, % at 6.95 µM | actives 0.83% (n = 370,000) | AID 720648;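 active = inhibition above the mean of compounds lying between control limits plus 3 SD, set per campaign, cut at about 8.5% in these data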
GC-B act: GC-B (human) receptor activation; P20594; HEK293-GC-B cells, CNP EC30, cGMP TR-FRET; 0% at EC30 CNP, 100% saturating CNP; activation, % at 10 µM; actives 0.11% (n = 370,000);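 active = activation at 10 µM reaching about 35% in either raw or pattern-adjusted values, limit read from the data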
GC-A act: GC-A (human) enzyme activation; P16066; HEK293 GC-A cells, cGMP TR-FRET, EC30 ANP; 0% at EC30 ANP, 100% saturating ANP; activation, % at 10 µM; actives 0.14% (n = 370,000); AID 1671463; in the data active = activation above about 40%
Target sequence (P16066 whole entry, looked up): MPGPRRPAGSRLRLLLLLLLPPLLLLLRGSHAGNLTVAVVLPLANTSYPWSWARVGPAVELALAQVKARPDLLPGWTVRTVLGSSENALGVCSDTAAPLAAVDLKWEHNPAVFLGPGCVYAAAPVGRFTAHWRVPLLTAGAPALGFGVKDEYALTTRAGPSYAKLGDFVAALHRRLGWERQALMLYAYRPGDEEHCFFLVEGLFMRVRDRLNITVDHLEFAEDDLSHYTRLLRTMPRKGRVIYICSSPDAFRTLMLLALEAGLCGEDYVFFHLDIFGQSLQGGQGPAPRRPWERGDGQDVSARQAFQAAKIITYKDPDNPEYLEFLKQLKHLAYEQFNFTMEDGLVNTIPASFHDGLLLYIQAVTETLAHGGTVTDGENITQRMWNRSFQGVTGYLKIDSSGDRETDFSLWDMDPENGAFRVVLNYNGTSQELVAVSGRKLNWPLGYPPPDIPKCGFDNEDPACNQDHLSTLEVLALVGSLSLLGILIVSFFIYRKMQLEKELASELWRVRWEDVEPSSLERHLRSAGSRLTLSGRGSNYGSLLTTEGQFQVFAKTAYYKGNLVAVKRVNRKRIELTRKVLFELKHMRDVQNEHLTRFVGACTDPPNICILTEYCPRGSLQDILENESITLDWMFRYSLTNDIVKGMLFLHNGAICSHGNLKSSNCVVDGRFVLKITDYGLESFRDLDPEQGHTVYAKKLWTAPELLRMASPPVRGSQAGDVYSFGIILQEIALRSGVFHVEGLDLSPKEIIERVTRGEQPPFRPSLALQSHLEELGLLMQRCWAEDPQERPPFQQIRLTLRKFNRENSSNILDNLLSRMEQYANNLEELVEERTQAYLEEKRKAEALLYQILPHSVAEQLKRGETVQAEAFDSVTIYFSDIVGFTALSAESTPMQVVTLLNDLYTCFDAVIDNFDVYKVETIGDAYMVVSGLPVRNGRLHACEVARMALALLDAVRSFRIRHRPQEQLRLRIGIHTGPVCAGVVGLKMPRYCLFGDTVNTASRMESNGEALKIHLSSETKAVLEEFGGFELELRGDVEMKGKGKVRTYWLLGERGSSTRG
ADAM10 inh: inhibits human ADAM10 | O14672 | recombinant ADAM10, EDANS/DABCYL FRET peptide cleavage, 3 h | inhibition, % at 7 µM | actives 0.62% (n = 370,000) | AID 720582;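 active = inhibition above a per-campaign cutoff equal to the mean of compounds falling between control-based bounds plus 3 SD, cut at about 20% in these data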
KLK7 zymogen act: activates the human kallikrein-7 zymogen. P49862. purified proKLK7, EDANS-DABCYL substrate fluorescence; 100% is mature enzyme control, 0% vehicle. activation, % at 7 µM. actives 0.9% (n = 370,000). AID 652039;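 active = activation above the mean of all tested compounds plus 3 SD, computed per campaign excluding outliers beyond control limits, cut at about 13% in these data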
KLK7 act conf: proKLK7 activation, confirmation; activation, % at 7 µM; actives 68% (n = 3,200); shares compounds with KLK7 zymogen act; purified proKLK7, EDANS-DABCYL substrate fluorescence; scaled: vehicle 0, mature enzyme 100;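 active = activation, as change over the incubation, above the mean of all tested compounds plus 3 SD, cut at about 13% in these data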
EDANS-DABCYL int: optically interferes with EDANS-DABCYL signal, flagging KLK7 hits; AID 686952; EDANS-DABCYL substrate fluorescence interference, no enzyme, 4 h; solvent 0%, active enzyme control 100%; activation, % at 7 µM; shares compounds with KLK7 zymogen act; actives 80% (n = 3,200);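 active = activation above the all-compound mean plus 3 SD, ignoring values outside control-based bounds, cut at about 4.8% in these data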;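 also: value is the 4 h activation minus the activation read at time zero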
Of the large screens only hits and unclear results are named; the others gave an inactive call (follow-up assays come after a bar, where shown).

C[C@@H]1C[C@H](O)CCCCCC(=O)Cc2cc(O)cc(O)c2C(=O)O1	none
COc1ccc(NC(=S)NNC(=O)c2cccs2)cc1	KLK7 zymogen act 21 | KLK7 act conf inactive | EDANS-DABCYL int 8.5
S=C(NCc1cccc(Cl)c1)OC1CCC12CCC(c1ccccc1)CC2 (configuration not stated)	none
CCOC(=S)SCC(=O)N1CCc2ccccc2C1C1C(=O)CC(C)(C)CC1=O (configuration not stated)	none
COC(=O)C1CN(Cc2ccc(OC)cc2)CCS(=O)(=O)N1Cc1ccc(C(F)(F)F)cc1 (configuration not stated)	none
COc1ccc(N(CC(=O)Nc2ccc(C)cn2)S(=O)(=O)c2c(C)noc2C)cc1	KLK7 zymogen act 16.0 | KLK7 act conf inactive | EDANS-DABCYL int inactive
c1ccc(-c2cc(-c3nnc4sc(Cc5cccs5)nn34)[nH]n2)cc1	none
O=C(O)c1cccc(CN2C(=O)SC(Nc3cccc4ccccc34)C2=O)c1 (configuration not stated)	KLK7 zymogen act 60 | KLK7 act conf 62 | EDANS-DABCYL int 69
CCN1CCN(Cc2c(O)ccc3c2O/C(=C\c2ccccc2)C3=O)CC1	KLK7 zymogen act 41.5 | KLK7 act conf 25.1 | EDANS-DABCYL int 39.3
COc1ccc2c(c1)C1(Nc3ccccc3-c3nc4ccccc4n31)C(=O)N2 (configuration not stated)	none
CCOC(=O)c1cc(OC(C)=O)c2ccc(OC)c(OC)c2c1	KLK7 zymogen act 14 | KLK7 act conf inactive | EDANS-DABCYL int inactive
CN(C)Cc1c(O)ccc2c(-c3ccccc3)cc(=O)oc12	KLK7 zymogen act 13 | KLK7 act conf 26 | EDANS-DABCYL int 25
CCCCN1C[C@@H](COCc2ccccc2)Oc2cc(F)ccc2S1(=O)=O	none
COc1cccc(-n2c(SCC(N)=O)nnc2-c2ccncc2)c1	none
CCOC(=O)[C@@]12CN(C(=O)OC(C)(C)C)CC=C1N(Cc1ccc(OC)cc1)C(=O)[C@H]2CC(=O)NCC12CC3CC(CC(C3)C1)C2	none
CC(=O)OCCn1c(C)[n+](CCOC(C)=O)c2cc(Cl)c(Cl)cc21	none
CC1CC(C)CN(C(=O)/C(=C\c2ccccc2)c2ccccc2)C1 (configuration not stated)	none
CC(=O)Oc1ccc2cc(-c3cccnc3)c(=O)oc2c1	KLK7 zymogen act 266 | KLK7 act conf 72 | EDANS-DABCYL int 72
CCCN1C(=O)c2ccccc2NC1c1ccc(C)cc1 (configuration not stated)	KLK7 zymogen act 14.5 | KLK7 act conf inactive | EDANS-DABCYL int 7.3
O=C1CCCC2=C1C(c1ccncc1)n1c(nc3ccccc31)N2 (configuration not stated)	KLK7 zymogen act 47 | KLK7 act conf 63 | EDANS-DABCYL int 75
COc1ccc2cc(C(=O)C3CCCN(Cc4cccc(C)n4)C3)ccc2c1 (configuration not stated)	KLK7 zymogen act 45 | KLK7 act conf inactive | EDANS-DABCYL int inactive
COc1ccc(C2Nc3ccccc3C(=O)N2Cc2ccco2)cc1COc1ccccc1C (configuration not stated)	none (no result: KLK7 zymogen act)
Cc1ccc(-n2[nH]c(C)c(C=Nc3ccc4[nH]c(=O)[nH]c4c3)c2=O)cc1C	KLK7 zymogen act 179 | KLK7 act conf 186 | EDANS-DABCYL int 169
Cc1nc2ccc(-c3nc4ccc(N)cc4[nH]3)cc2[nH]1	KLK7 zymogen act 37.0 | KLK7 act conf 68.8 | EDANS-DABCYL int 66.5
O=C(NN=Cc1ccc(O)cc1)c1cc(-c2ccc(Cl)cc2)n[nH]1	none
COC(=O)c1ccc(C(=O)Nc2ccc3nc(-c4ccncc4)[nH]c3c2)cc1	none
CCOc1ccccc1C(=O)Nc1ccc(C(=O)NCC2COc3ccccc3O2)cc1 (configuration not stated)	none
CSCCNC(=O)C1(C)CCN1C(=O)CCc1ccccc1 (configuration not stated)	KLK7 zymogen act 16.1 | KLK7 act conf inactive | EDANS-DABCYL int inactive
COc1ccc(-c2cc(C(=O)OCC(=O)N(C)C)c3ccccc3n2)cc1	KLK7 zymogen act 50 | KLK7 act conf 39 | EDANS-DABCYL int 43
Cc1nnsc1-c1nc2ccccc2[nH]1	KLK7 zymogen act 32.0 | KLK7 act conf 31.1 | EDANS-DABCYL int 45.0
N#Cc1cc(Cl)c(N2CCOCC2)cc1C#N	none
O=C(NCCc1c[nH]c2ccccc12)OCc1cn(-c2cccc(C(F)(F)F)c2)nn1	none
CCCCn1c(SCC(=O)Nc2ccc(OC)cc2)nc2ccc(N3CCOCC3)cc2c1=O	KLK7 zymogen act 17 | KLK7 act conf inactive | EDANS-DABCYL int inactive
CCOC(=O)c1cnn2c(C(F)(F)F)cc(-c3ccccc3)nc12	KLK7 zymogen act 18.6 | KLK7 act conf inactive | EDANS-DABCYL int inactive
Fc1ccc(CC2CCN(c3ncnc4sccc34)CC2)cc1	none (no result: KLK7 zymogen act)
Cc1cccc(C)c1NC(=O)C1CCCN1S(=O)(=O)c1cccc2cccnc12 (configuration not stated)	none
c1csc(C2C3=C(Nc4ncnn42)c2ccccc2OC3)c1 (configuration not stated)	KLK7 zymogen act 17 | KLK7 act conf 34 | EDANS-DABCYL int 31
COc1ccc(C2=NC(C)(C)Cc3cc(OC)c(OC)cc32)cc1	KLK7 zymogen act 22 | KLK7 act conf inactive | EDANS-DABCYL int 7.1
COc1cc2c(cc1OC)C(CCc1ccccc1)=NCC2	KLK7 zymogen act 152 | KLK7 act conf 63 | EDANS-DABCYL int 80
COCCCn1c(=N)c(C(=O)NCC2CCCO2)cc2c(=O)n3ccccc3nc21 (configuration not stated)	KLK7 zymogen act 33.3 | KLK7 act conf inactive | EDANS-DABCYL int 15.2
Cc1ccccc1NC(=O)CSc1nc(N)c(C#N)c(-c2cccs2)c1C#N	none
O=C(O)c1c2c(nc3ccccc13)/C(=C/c1ccc(OC(F)F)cc1)CCC2	none
Cc1cc2c3c(ccc(C)c3n1)N=CN2c1ccccc1	KLK7 zymogen act 61.7 | KLK7 act conf inactive | EDANS-DABCYL int 4.8
C[C@H](O)[C@@H]1C(=O)N2CCc3c([nH]c4ccccc34)[C@@H]2C[C@@H]1N(C)Cc1ccc2c(c1)OCO2	KLK7 zymogen act 25.8 | KLK7 act conf inactive | EDANS-DABCYL int inactive
COc1ccccc1-c1cc(-c2ccccc2)nc(=O)[nH]1	KLK7 zymogen act 18 | KLK7 act conf inactive | EDANS-DABCYL int 14
CCOC(=O)NN1C(=O)c2ccccc2NC1C (configuration not stated)	KLK7 zymogen act 13 | KLK7 act conf 25 | EDANS-DABCYL int 28
Cc1cc(=O)c2c(N(C)C)cccc2[nH]1	KLK7 zymogen act 82.5 | KLK7 act conf 56.8 | EDANS-DABCYL int 69.3
COc1ccc(Cn2cc(CN3[C@@H](CC(C)C)COc4cccc(F)c4S3(=O)=O)nn2)cc1	none
COc1ccc2cc(-c3ccccc3)c(=O)oc2c1	KLK7 zymogen act 23 | KLK7 act conf 82 | EDANS-DABCYL int 74
COc1ccc(Oc2c(-c3cccs3)cnn(-c3ccc(C)cc3)c2=O)cc1	none (no result: KLK7 zymogen act)
CC(NC(=O)c1ccco1)C(=O)N1CCN(c2cccc(C(F)(F)F)c2)CC1 (configuration not stated)	none

From PubChem BioAssay
